# Measured values taken from PubChem BioAssay AID1159580 (chemical genetic matrix, 2015).
# Where “and” joins values, the source holds several entries; their conditions need not be identical. Equal values may be shown once. Screen size: about 5,500 compounds; about 2,000 (36%) were called active. Not shown: some 18% with an inconclusive outcome. Some of the results follow. Unmarked numbers belong to inactive results. No stated cut-off is given here; in the data, active means normalized growth mostly below about 0.91 (no sharp cut-off); inconclusive means no clear call, values can overlap the other calls; inactive means mostly above about 0.92.
# Experiment: chemical genetic growth profiling, strain panel (AID 1159580);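 further: tested at 20 µM; growth read once vehicle control cultures reached saturation at 30 °C; 1 = growth at the plate median or of vehicle wells; lower values mean less growth of the strain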
# Settings: growth OD
# [1] = S. cerevisiae deletion strains, locus YAL013W, strain DEP1, active compounds read low
# [2] = S. cerevisiae deletion strains, locus YAL040C, strain CLN3, active compounds read low
# [3] = S. cerevisiae deletion strains, locus YCL061C, strain MRC1 (second series), active compounds read low
# [4] = S. cerevisiae deletion strains, locus YDR363W, strain ESC2, active compounds read low
# [5] = S. cerevisiae deletion strains, locus YER002W, strain NOP16, active compounds read low
# [6] = S. cerevisiae deletion strains, locus YGR229C, strain SMI1, active compounds read low
# [7] = S. cerevisiae deletion strains, locus YMR307W, strain GAS1, active compounds read low
# [8] = S. cerevisiae deletion strains, locus YNL175C, strain NOP13, active compounds read low
# [9] = S. cerevisiae deletion strains, locus YNL197C, strain WHI3, active compounds read low
# [10] = S. cerevisiae deletion strains, locus YNL224C, strain SQS1, active compounds read low
# [11] = S. cerevisiae deletion strains, locus YOR083W, strain WHI5 (second series), active compounds read low
# [12] = S. cerevisiae deletion strains, locus YPL241C, strain CIN2, active compounds read low
# [13] = S. cerevisiae deletion strains, locus YMR263W, strain SAP30, active compounds read low
# [14] = S. cerevisiae deletion strains, locus YPL055C, strain LGE1, active compounds read low
smiles,measurement,setting,value
CNc1ncnc2c1ncn2[C@@H]1O[C@H](CO)[C@H](O)C1O (stereo not given in full),normalized growth,[1],1.02
same,normalized growth,[2],1
same,normalized growth,[3],0.993
same,normalized growth,[4],0.996
same,normalized growth,[5],0.978
same,normalized growth,[6],1.01
same,normalized growth,[7],1.01
same,normalized growth,"S. cerevisiae deletion strains, locus YNL153C, strain GIM3, active compounds read low",1.01
same,normalized growth,[8],0.996
same,normalized growth,[9],0.999
same,normalized growth,[10],1
same,normalized growth,[11],1
same,normalized growth,[12],1
Cc1ccccc1CNc1ncnc2c1ncn2C1OC(CO)C(O)C1O (stereo not given),normalized growth,[1],1.01
same,normalized growth,[2],0.997
same,normalized growth,[3],0.999
same,normalized growth,[4],1.03
same,normalized growth,[5],1.01
same,normalized growth,[6],1.02
same,normalized growth,[13],1
same,normalized growth,[8],1.01
same,normalized growth,[9],0.995
same,normalized growth,[10],1.01
same,normalized growth,"S. cerevisiae deletion strains, locus YNL322C, strain KRE1, active compounds read low",1.01
same,normalized growth,[11],1.01
same,normalized growth,[14],1.01
OC[C@H]1O[C@@H](n2cnc3c(NCc4ccco4)ncnc32)[C@H](O)[C@@H]1O,normalized growth,"S. cerevisiae deletion strains, locus YBR021W, strain FUR4, active compounds read low",1.02
same,normalized growth,"S. cerevisiae deletion strains, locus YBR229C, strain ROT2, active compounds read low",1.01
same,normalized growth,"S. cerevisiae deletion strains, locus YCL029C, strain bik1, active compounds read low",1.01
same,normalized growth,"S. cerevisiae deletion strains, locus YDL035C, strain GPR1, active compounds read low",1.01
same,normalized growth,"S. cerevisiae deletion strains, locus YDL074C, strain BRE1, active compounds read low",1.05
same,normalized growth,"S. cerevisiae deletion strains, locus YDL101C, strain DUN1, active compounds read low",1.03
same,normalized growth,"S. cerevisiae deletion strains, locus YDL185W, strain tfp1, active compounds read low",1
same,normalized growth,"S. cerevisiae deletion strains, locus YDL192W, strain arf1, active compounds read low",1
same,normalized growth,"S. cerevisiae deletion strains, locus YDR101C, strain arx1, active compounds read low",1.02
same,normalized growth,"S. cerevisiae deletion strains, locus YDR150W, strain NUM1, active compounds read low",1.01
same,normalized growth,"S. cerevisiae deletion strains, locus YDR162C, strain NBP2, active compounds read low",1.02
same,normalized growth,"S. cerevisiae deletion strains, locus YDR318W, strain mcm21, active compounds read low",1
same,normalized growth,"S. cerevisiae deletion strains, locus YDR388W, active compounds read low",0.998
same,normalized growth,"S. cerevisiae deletion strains, locus YDR502C, strain sam2, active compounds read low",0.998
same,normalized growth,"S. cerevisiae deletion strains, locus YEL061C, strain CIN8, active compounds read low",1.01
same,normalized growth,"S. cerevisiae deletion strains, locus YER110C, active compounds read low",1
same,normalized growth,"S. cerevisiae deletion strains, locus YER155C, strain BEM2, active compounds read low",1.02
same,normalized growth,"S. cerevisiae deletion strains, locus YER167W, strain BCK2, active compounds read low",1
same,normalized growth,"S. cerevisiae deletion strains, locus YGL078C, strain dbp3, active compounds read low",0.999
same,normalized growth,"S. cerevisiae deletion strains, locus YGL086W, strain mad1, active compounds read low",1.02
same,normalized growth,"S. cerevisiae deletion strains, locus YGL248W, strain PDE1, active compounds read low",1.01
same,normalized growth,"S. cerevisiae deletion strains, locus YGR135W, strain pre9, active compounds read low",1
same,normalized growth,[6],1.02
same,normalized growth,"S. cerevisiae deletion strains, locus YGR252W, strain gcn5, active compounds read low",0.971
same,normalized growth,"S. cerevisiae deletion strains, locus YHR030C, strain SLT2, active compounds read low",1 and 1.06
same,normalized growth,"S. cerevisiae deletion strains, locus YHR079C, strain IRE1 (second series), active compounds read low",1.01
same,normalized growth,"S. cerevisiae deletion strains, locus YHR079C, strain IRE1, active compounds read low",1.04
same,normalized growth,"S. cerevisiae deletion strains, locus YHR094C, strain hxt1, active compounds read low",1
same,normalized growth,"S. cerevisiae deletion strains, locus YHR129C, strain ARP1, active compounds read low",1.02
same,normalized growth,"S. cerevisiae deletion strains, locus YHR200W, strain rpn10, active compounds read low",1.01
same,normalized growth,"S. cerevisiae deletion strains, locus YIL066C, strain RNR3, active compounds read low",1.01
same,normalized growth,"S. cerevisiae deletion strains, locus YIL073C, strain SPO22, active compounds read low",1.01
same,normalized growth,"S. cerevisiae deletion strains, locus YIL125W, strain kgd1, active compounds read low",1.01
same,normalized growth,"S. cerevisiae deletion strains, locus YIR030C, strain dcg1, active compounds read low",1.01
same,normalized growth,"S. cerevisiae deletion strains, locus YJL095W, strain BCK1, active compounds read low",1.06 and 1.02
same,normalized growth,"S. cerevisiae deletion strains, locus YJL134W, strain LCB3, active compounds read low",1.01
same,normalized growth,"S. cerevisiae deletion strains, locus YJL168C, strain set2, active compounds read low",1.01
same,normalized growth,"S. cerevisiae deletion strains, locus YJL187C, strain SWE1 (second series), active compounds read low",1.04
same,normalized growth,"S. cerevisiae deletion strains, locus YJR043C, strain POL32, active compounds read low",1.01
same,normalized growth,"S. cerevisiae deletion strains, locus YJR066W, strain TOR1, active compounds read low",0.974
same,normalized growth,"S. cerevisiae deletion strains, locus YKL009W, strain mrt4, active compounds read low",1.02
same,normalized growth,"S. cerevisiae deletion strains, locus YKL068W, active compounds read low",0.995
same,normalized growth,"S. cerevisiae deletion strains, locus YKL085W, strain MDH1 (second series), active compounds read low",0.993
same,normalized growth,"S. cerevisiae deletion strains, locus YKL085W, strain MDH1, active compounds read low",0.993
same,normalized growth,"S. cerevisiae deletion strains, locus YKL190W, strain CNB1, active compounds read low",1.01
same,normalized growth,"S. cerevisiae deletion strains, locus YKR001C, strain vps1, active compounds read low",1.01
same,normalized growth,"S. cerevisiae deletion strains, locus YLR039C, strain RIC1, active compounds read low",1.04
same,normalized growth,"S. cerevisiae deletion strains, locus YLR058C, strain SHM2, active compounds read low",1.02
same,normalized growth,"S. cerevisiae deletion strains, locus YLR102C, strain apc9, active compounds read low",1
same,normalized growth,"S. cerevisiae deletion strains, locus YLR113W, strain HOG1, active compounds read low",1.03
same,normalized growth,"S. cerevisiae deletion strains, locus YLR262C, strain YPT6, active compounds read low",1.06
same,normalized growth,"S. cerevisiae deletion strains, locus YLR268W, strain sec22, active compounds read low",1.04
same,normalized growth,"S. cerevisiae deletion strains, locus YLR330W, strain CHS5, active compounds read low",1.01
same,normalized growth,"S. cerevisiae deletion strains, locus YLR342W, strain FKS1 (second series), active compounds read low",1.01
same,normalized growth,"S. cerevisiae deletion strains, locus YLR371W, strain rom2, active compounds read low",1
same,normalized growth,"S. cerevisiae deletion strains, locus YLR418C, strain cdc73, active compounds read low",1.01
same,normalized growth,"S. cerevisiae deletion strains, locus YML016C, strain PPZ1, active compounds read low",1.01
same,normalized growth,"S. cerevisiae deletion strains, locus YML032C, strain rad52, active compounds read low",0.988
same,normalized growth,"S. cerevisiae deletion strains, locus YML124C, strain tub3, active compounds read low",0.996
same,normalized growth,"S. cerevisiae deletion strains, locus YMR078C, strain ctf18, active compounds read low",0.998
same,normalized growth,"S. cerevisiae deletion strains, locus YMR223W, strain ubp8, active compounds read low",1
same,normalized growth,[13],1.02
same,normalized growth,[7],1.04
same,normalized growth,"S. cerevisiae deletion strains, locus YNL067W, strain RPL9B, active compounds read low",1.04
same,normalized growth,"S. cerevisiae deletion strains, locus YNL183C, strain NPR1, active compounds read low",0.991
same,normalized growth,"S. cerevisiae deletion strains, locus YNL233W, strain BNI4, active compounds read low",1.05
same,normalized growth,"S. cerevisiae deletion strains, locus YNL250W, strain rad50, active compounds read low",1.02
same,normalized growth,"S. cerevisiae deletion strains, locus YNL271C, strain bni1, active compounds read low",1
same,normalized growth,"S. cerevisiae deletion strains, locus YNL298W, strain CLA4, active compounds read low",0.995
same,normalized growth,"S. cerevisiae deletion strains, locus YNL307C, strain MCK1, active compounds read low",1.01
same,normalized growth,"S. cerevisiae deletion strains, locus YNR052C, strain pop2, active compounds read low",0.996
same,normalized growth,"S. cerevisiae deletion strains, locus YOL012C, strain htz1",2.36 [resistant] (active)
same,normalized growth,"S. cerevisiae deletion strains, locus YOL147C, strain pex11, active compounds read low",0.998
same,normalized growth,"S. cerevisiae deletion strains, locus YOR061W, strain CKA2, active compounds read low",1.01
same,normalized growth,"S. cerevisiae deletion strains, locus YOR069W, strain VPS5, active compounds read low",1.01
same,normalized growth,"S. cerevisiae deletion strains, locus YOR136W, strain idh2, active compounds read low",1
same,normalized growth,"S. cerevisiae deletion strains, locus YOR144C, strain elg1, active compounds read low",0.987
same,normalized growth,"S. cerevisiae deletion strains, locus YOR184W, strain ser1, active compounds read low",0.999
same,normalized growth,"S. cerevisiae deletion strains, locus YOR231W, strain MKK1, active compounds read low",1.05
same,normalized growth,"S. cerevisiae deletion strains, locus YOR316C, strain cot1, active compounds read low",1
same,normalized growth,[14],1.03
same,normalized growth,[12],1
same,normalized growth,"S. cerevisiae deletion strains, locus YPL256C, strain CLN2, active compounds read low",1.06
same,normalized growth,"S. cerevisiae deletion strains, locus YPR119W, strain clb2, active compounds read low",1
same,normalized growth,"S. cerevisiae deletion strains, locus YPR141C, strain kar3, active compounds read low",1.01
same,normalized growth,"S. cerevisiae deletion strains, locus YPR163C, strain tif3, active compounds read low",1
same,normalized growth,"S. cerevisiae deletion strains, locus YPR167C, strain met16, active compounds read low",1.01
same,normalized growth,"S. cerevisiae deletion strains, strain wtn01, active compounds read low",1.04
same,normalized growth,"S. cerevisiae strains, strain wild type, active compounds read low",1.01
